Values joined by “and” are separate entries in the source; they are usually repeats but may differ in a detail not shown here. Equal values may be shown once. Results filed as inconclusive are left out. Active and inactive are the calls of the source. Rule for the calls: active = hit-call score of the fitted dose curve at least 0.9, where 1 is the maximum; inconclusive = response in the unintended direction; inactive = score below 0.9.
molecular target: Cellular tumor antigen p53 (Homo sapiens) (UniProt P04637); test: TOX21_p53_BLA_p5_ratio: Tox21 HCT-116 p53 Agonism Beta-lactamase Assay, Ratio, Phase 5 (AID 2283599)
How it was run: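 HCT-116 p53-bla cells (4000/well) plated 5 h, dosed with compound (217-fold DMSO dilution) for 16 h at 37 C; CCF4-AM substrate 2 h at room temperature. Activity is the 460/530 nm emission ratio (405 nm excitation), fitted in gain-of-signal direction versus DMSO.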

Cellular tumor antigen p53 (Homo sapiens), sequence (P04637 whole entry, looked up): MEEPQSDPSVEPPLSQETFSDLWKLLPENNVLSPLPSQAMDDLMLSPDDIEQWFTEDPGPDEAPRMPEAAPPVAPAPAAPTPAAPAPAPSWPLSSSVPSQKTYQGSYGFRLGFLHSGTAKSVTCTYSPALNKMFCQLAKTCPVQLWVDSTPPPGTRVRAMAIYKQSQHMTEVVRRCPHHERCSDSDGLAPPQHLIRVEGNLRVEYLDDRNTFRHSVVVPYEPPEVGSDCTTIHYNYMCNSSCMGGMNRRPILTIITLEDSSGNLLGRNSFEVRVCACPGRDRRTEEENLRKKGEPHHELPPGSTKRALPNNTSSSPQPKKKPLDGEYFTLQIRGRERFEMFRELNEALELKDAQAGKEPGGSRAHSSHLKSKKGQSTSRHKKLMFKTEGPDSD

Compound | outcome | AC50
CC1(C)[C@H](C(=O)O[C@H](C#N)c2cccc(Oc3ccccc3)c2)[C@@H]1/C=C(\Cl)C(F)(F)F | inactive | 
CCOP(=O)(OCC)OC(=CCl)c1ccc(Cl)cc1Cl | inactive | 
C=CC(=O)[O][Sn]([CH2]CCC)([CH2]CCC)[CH2]CCC |  | 13.4 µM (active)
O=C(CCl)NCO | inactive | 
CCOP(=S)(OCC)Oc1ccc(Cl)cc1Cl | inactive | 
O=C(CCl)Nc1ccccc1 | inactive | 
Cc1ccccc1OP(=O)(Oc1ccccc1C)Oc1ccccc1C | inactive | 
O=S1OC[C@@H]2[C@H](CO1)[C@]1(Cl)C(Cl)=C(Cl)[C@@]2(Cl)C1(Cl)Cl (some centres not stated) | inactive | 
CC(C=O)Cc1ccc2c(c1)OCO2 (configuration not stated) | inactive | 
c1csc(-c2ccc(-c3cccs3)s2)c1 |  | 59.3 µM (active)
Cc1cc(-c2cc(C)c(N)c(C)c2)cc(C)c1N | inactive | 
C[CH2][Hg][S]c1ccccc1C(=O)O |  | 350 nM (active) and 3 µM (active)
OC[P+](CO)(CO)CO | inactive | 
CCOc1ccc(N)cc1 | inactive | 
COc1ccc(N)cc1 | inactive | 
CC(C)C(C)(N)C#N (configuration not stated) | inactive | 
O=[N+]([O-])c1ccccc1O | inactive | 
OCC(c1ccc(Cl)cc1)c1ccc(Cl)cc1 |  | 86.8 µM (active)

Compound | outcome | AC50
Cc1cc(Cl)ccc1O | inactive | 
C=C(C)[C@@H]1CC=C(C=O)CC1 | inactive | 
CC1(C)[C@H](/C=C2\CCSC2=O)[C@@H]1C(=O)OCc1coc(Cc2ccccc2)c1 | inactive | 
OC(c1ccc(Cl)cc1)(c1ccc(Cl)cc1)c1cccnc1 |  | 72.5 µM (active)
N#Cc1ccc(Cl)cc1 | inactive | 
CC(C)(C)c1cc([N+](=O)[O-])cc(C(C)(C)C)c1O | inactive | 
O=C1C[C@@H]2OCC=C3CN4CC[C@]56c7ccccc7N1[C@H]5[C@H]2[C@H]3C[C@H]46 | inactive | 
N#CS | inactive | 
CCC[CH2][Sn]([Cl])([Cl])[CH2]CCC |  | 15 µM (active) and 20.4 µM (active)
CCCSP(=S)(OCC)Oc1ccc(SC)cc1 (configuration not stated) | inactive | 
CC(c1ccc(O)cc1)c1ccc(O)cc1 | inactive | 
O=CCCl | inactive | 
O=NN1CCOCC1 | inactive | 
CN(N=O)C(N)=O | inactive | 
CCOC(=O)CC(=O)CCl | inactive | 
[F][Sn]([c]1ccccc1)([c]1ccccc1)[c]1ccccc1 |  | 18.3 µM (active)
Cl[C@H]1OCCO[C@@H]1Cl | inactive | 
Cc1cc(Cl)ccc1OCCCC(=O)O | inactive | 

molecular target: Cellular tumor antigen p53 (Homo sapiens) (UniProt P04637); test: TOX21_p53_BLA_p4_ratio: Tox21 HCT-116 p53 Agonism Beta-lactamase Assay, Ratio, Phase 4 (AID 2283601)
How it was run: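 HCT-116 p53 beta-lactamase reporter cells (4000/well) preincubated 5 h, then compound (217-fold dilution of DMSO stock) for 16 h at 37C. CCF4-AM substrate added 2 h at room temperature; 460/530 nm emission ratio fitted upward versus DMSO.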

Compound | outcome | AC50
CC1(C)[C@H](C(=O)O[C@H](C#N)c2cccc(Oc3ccccc3)c2)[C@@H]1/C=C(\Cl)C(F)(F)F | inactive | 
CCOP(=O)(OCC)OC(=CCl)c1ccc(Cl)cc1Cl | inactive | 
C=CC(=O)[O][Sn]([CH2]CCC)([CH2]CCC)[CH2]CCC |  | 13.4 µM (active)
O=C(CCl)NCO | inactive | 
CCOP(=S)(OCC)Oc1ccc(Cl)cc1Cl | inactive | 
O=C(CCl)Nc1ccccc1 | inactive | 
Cc1ccccc1OP(=O)(Oc1ccccc1C)Oc1ccccc1C | inactive | 
O=S1OC[C@@H]2[C@H](CO1)[C@]1(Cl)C(Cl)=C(Cl)[C@@]2(Cl)C1(Cl)Cl (some centres not stated) | inactive | 
CC(C=O)Cc1ccc2c(c1)OCO2 (configuration not stated) | inactive | 
c1csc(-c2ccc(-c3cccs3)s2)c1 |  | 46.1 µM (active)
Cc1cc(-c2cc(C)c(N)c(C)c2)cc(C)c1N | inactive | 
C[CH2][Hg][S]c1ccccc1C(=O)O |  | 46.1 µM (active) and 34.6 µM (active)
OC[P+](CO)(CO)CO | inactive | 
CCOc1ccc(N)cc1 | inactive | 
COc1ccc(N)cc1 | inactive | 
CC(C)C(C)(N)C#N (configuration not stated) | inactive | 
O=[N+]([O-])c1ccccc1O | inactive | 
OCC(c1ccc(Cl)cc1)c1ccc(Cl)cc1 |  | 85.2 µM (active)

Compound | outcome | AC50
Cc1cc(Cl)ccc1O | inactive | 
C=C(C)[C@@H]1CC=C(C=O)CC1 | inactive | 
CC1(C)[C@H](/C=C2\CCSC2=O)[C@@H]1C(=O)OCc1coc(Cc2ccccc2)c1 |  | 69.3 µM (active)
OC(c1ccc(Cl)cc1)(c1ccc(Cl)cc1)c1cccnc1 |  | 70.9 µM (active)
N#Cc1ccc(Cl)cc1 | inactive | 
CC(C)(C)c1cc([N+](=O)[O-])cc(C(C)(C)C)c1O |  | 46.1 µM (active)
O=C1C[C@@H]2OCC=C3CN4CC[C@]56c7ccccc7N1[C@H]5[C@H]2[C@H]3C[C@H]46 | inactive | 
N#CS | inactive | 
CCC[CH2][Sn]([Cl])([Cl])[CH2]CCC |  | 3.21 µM (active) and 13.9 µM (active)
CCCSP(=S)(OCC)Oc1ccc(SC)cc1 (configuration not stated) | inactive | 
CC(c1ccc(O)cc1)c1ccc(O)cc1 | inactive | 
O=CCCl | inactive | 
O=NN1CCOCC1 | inactive | 
CN(N=O)C(N)=O | inactive | 
CCOC(=O)CC(=O)CCl | inactive | 
[F][Sn]([c]1ccccc1)([c]1ccccc1)[c]1ccccc1 |  | 12 µM (active)
Cl[C@H]1OCCO[C@@H]1Cl | inactive | 
Cc1cc(Cl)ccc1OCCCC(=O)O | inactive | 
